HT1080-NT tox = kills 2HG-producing HT-1080-NT fibrosarcoma cells | HT-1080-NT fibrosarcoma viability, CellTiter-Glo ATP luminescence, 48 h | Potency, µM (series often up to 46.1 µM), for the others: top-dose activity, negative = less viability, actives largely listed as cytotoxic | 360,000 tested, 1.6% active | AID 686970;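 further: NT is the 2HG producing partner of a matched IDH1 knockdown line; potency means the concentration at half of the fitted maximal effect; 0% = DMSO-treated cells and -100% = media-only wells without cells; nearly all actives have a fitted effect of over 55% in size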
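HT-1080-NT; 750 cells/well; 5% FBS RPMI; 48 h compound, 37 degrees C; CellTiter-Glo luminescence; curve fitting and curve-class assignment.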
TDP1 cell noCPT = qHTS for Inhibitors of human tyrosyl-DNA phosphodiesterase 1 (TDP1): qHTS in cells in absence of CPT | DT40 Tdp1-/- hTDP1 cells, no CPT, ATP luminescence, 48 h | Potency, µM (highest dose often 46.2 µM), without a hit: at the highest dose activity change, negative = growth inhibition, usual class: inhibitors | 420,000 tested, 15% active; further: potency means the concentration at half of the fitted maximal effect; nearly all actives have a fitted effect of over 55% in size
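Luminescent ATP content (CellTiter-Glo) served as the growth readout. Knockout chicken DT40 cells expressing human TDP1 were exposed to compounds without camptothecin for a minimum 48 hr at 37 °C.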
HT1080 IDH1KD tx = toxicity to HT-1080 IDH1 knockdown cells (counter line) | AID 686971 | 360,000 tested, 2% active | Potency, µM (top dose mostly 46.1 µM), for inactives: top-dose activity, negative = toxicity, usual class: cytotoxic | HT-1080 IDH1 knockdown viability, ATP luminescence, 48 h;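 further: potency means the concentration at half of the fitted maximal effect; 0% = DMSO wells and -100% = cell-free medium wells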
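Cytotoxicity counter-line: IDH1KD HT-1080, 48 h, CellTiter-Glo. Curves classed by r2, magnitude and activity.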
IL1B secr inh = blocks inflammasome-driven IL-1 beta release. activity change, % at 57.5 µM. THP-1 LPS/ATP IL-1B secretion, AlphaLISA, 16 h; active compounds read low. 360,000 tested, 4.7% active; in the data active means activity change below about -50%; inconclusive means mostly about -30% to -49%
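THP-1 cells pretreated 1 hr with compounds (up to 57.5 uM final), then stimulated with LPS (250 ng/mL final) plus ATP (1.25 mM final); secreted IL-1B measured by AlphaLISA after 16 hr, decreased signal indicating inhibition.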
DT40 TDP1 CPT = growth inhibition of DT40 Tdp1-/-;hTDP1 cells with camptothecin (screen for TDP1 inhibitors); Potency, µM (top dose mostly 46.2 µM), inactives show at the top dose activity change, negative = growth inhibition, usual class: inhibitors; chicken DT40 Tdp1-/-;hTDP1 cells + 20 nM CPT, ATP luminescence, 48 h; 420,000 tested, 12% active; further: potency means the concentration at half of the fitted maximal effect; nearly all actives have a fitted effect of over 55% in size
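Chicken DT40 Tdp1-/- cells stably complemented with human TDP1 were seeded at 400 cells/well in medium containing 20 nM camptothecin, exposed to pin-transferred compounds, and grown at 37 °C for at least 48 hr. Viability was read as ATP luminescence.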
ELG1 repair inh = inhibitors of ELG1-dependent DNA repair in HEK293T cells. 330,000 tested, 2.3% active. Potency, µM (series often up to 46.1 µM), for the others: at the top dose activity change, negative = inhibition, most hits filed as inhibitors. HEK293T ELG1-luciferase reporter, luminescence, 16 h; DNA damage induced by 5-fluorouridine. AID 504467; further: potency means the concentration at half of the fitted maximal effect; nearly all actives have a fitted effect of over 55% in size
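DMSO vehicle served as the neutral condition. Each well held 2,000 cells given 5-fluorouridine plus compound; after 16 hr at 37 °C/5% CO2, ONE-Glo was added and luciferase measured 30 min later.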
Starred values were filed as active, the others as inactive; ? = inconclusive; · = no result given; [ ] = remark or other dose. Only some compounds are listed: those with a hit (about 19% of all), similar ones and a draw of the others. Unless noted, the call rests on the fitted dose curve; in most records, active means well fitted curve in the direction sought with a large enough effect; inconclusive means small, poorly fitted or top-dose-only effect, or another doubt; inactive means no such curve, though single readings can be large; an effect the other way counts as inactive or inconclusive. Unless noted, on the % scale 0 is the no-effect control and ±100 the full control effect.

SMILES	HT1080-NT tox	TDP1 cell noCPT	HT1080 IDH1KD tx	IL1B secr inh	DT40 TDP1 CPT	ELG1 repair inh
CCc1ccccc1NC(=O)NC(CC)Cn1nnc2ccccc2c1=O (stereo not drawn)	·	-13.1%	·	·	-0.8%	·
COc1ccc(Cn2c(SCc3cc(C)ccc3C)nc3cc(OC)c(OC)cc3c2=N)cc1	?	7.31µM*	?	-96.2*	8.2µM*	?
O=C(NCc1nnnn1-c1ccc(F)cc1)c1ccc(S(=O)(=O)N2CCOCC2)cc1	4.2%	?	3.2%	12.8	-16.9%	·
CS(=O)(=O)Nc1ccc(F)cc1	15.4%	1.4%	21.0%	12.6	1.4%	·
CCOC(=O)N1CC(=O)Nc2ccc(Br)cc2C1c1ccccc1 (stereo not drawn)	6.0%	-23.7%	-4.7%	0.0	?	-9.4%
CC(C)=CCC/C(C)=C/CNC(=O)C[C@H]1C[C@H](C(=O)N2CCCCC2)[C@@]2(CCc3ccccc3)c3[nH]c4cc(CCC(=O)N(C)C)ccc4c3CCN2C1=O	-5.4%	8.2µM*	3.8%	-68.5*	10.3µM*	-10.8%
COc1ccccc1N1CCN(C2CCCCC2NS(=O)(=O)c2ccc(Cl)cc2)CC1 (stereo not drawn)	-25.7%	23.1µM*	-25.7%	-71.6*	23.1µM*	?
Cc1cccc(OCc2nnc(SCC(=O)c3c(N)n(C4CC4)c(=O)[nH]c3=O)o2)c1	-5.9%	?	-5.4%	25.1	2.2%	16.0%
O=C1C2C3C=CC(O3)C2C(=O)N1N=Cc1cccc2ccccc12 (stereo not drawn)	6.8%	0.9%	0.5%	17.5	8.6%	·
CCOC(=O)c1c(C)[nH]c(C(=O)OCC(=O)Nc2ccc(Cl)cn2)c1C	-1.2%	-1.8%	-23.7%	32.8	-0.6%	4.3%
CCCCn1c(=O)c(CCC(=O)OCC(=O)Nc2ccc(F)c(Cl)c2)nc2ccccc21	28.4%	-14.9%	8.5%	-10.2	-27.9%	-0.5%
CCCNC(=O)c1ccccc1NC(=O)c1ccc2c(c1)NC(=O)C(C)S2 (stereo not drawn)	-29.6%	6.51µM*	9.2µM*	-22.9	10.3µM*	?
COc1ccc(S(=O)(=O)N(C)c2nc3ccccc3n3c(CC(C)C)nnc23)cc1	-25.8%	20.6µM*	-2.3%	21.4	25.9µM*	-19.4%
Cc1cccc(-c2nc(Nc3cccc(O)c3)c3ccccc3n2)c1	-7.6%	?	0.5%	0.0	?	?
CCCCNC(=O)C1=CC(c2ccc3c(c2)OCO3)=NS(=O)(=O)N1C	·	-29.2%	·	·	-0.5%	·
O=C(CSc1ccc2c(c1)OCCO2)N1CCN(c2ccccc2O)CC1	-3.4%	23.1µM*	0.0%	0.4	23.1µM*	?
OC(CNCCc1ccc(C(F)(F)F)cc1)COc1ccc2ccccc2c1 (stereo not drawn)	3.3%	-49.3%	-7.5%	-101.3*	?	5.8%
COc1ccnc(Oc2ccc(F)cc2)c1C(=O)N/C=N/OCc1ccc(F)cc1Cl	2.8%	?	-13.6%	-64.5*	?	?
COC(=O)c1c(NC(=O)CS(=O)(=O)c2ccc(C)cc2)sc2c1CCCC2	·	16.4µM*	·	·	?	·
COc1ccc2nc(NC(=S)N(C)C)sc2c1	-2.4%	4.61µM*	-19.9%	94.7	4.61µM*	?
Cn1c(/C=C/c2ccc(Br)cc2)nc2ccccc2c1=O	9.4%	18.4µM*	0.7%	-13.6	?	?
Cn1c(-c2ccc(C(C)(C)C)cc2)n[nH]c1=S	-12.0%	?	-2.3%	15.0	?	?
COCCCNC(=O)c1ccc(Cn2c(=O)c3ccccc3n(Cc3c(C)cc(C)cc3C)c2=O)cc1	·	-2.3%	·	·	-7.4%	·

Source: PubChem BioAssay
